Rab9 prom act: activates the Rab9 promoter; Huh7 Rab9 promoter-luciferase reporter, luminescence, 24 h; Potency, µM (highest dose often 9.22 µM), for the others: top-dose activation, negative = inhibition, hits mostly activators; 320,000 compounds, 2.8% hits; AID 485297; also: % of control where 0% means no effect; nearly all actives have a fitted effect of over 60% in size
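Luciferase signal after 10 min detection reagent at ambient indicates Rab9 promoter upregulation; stably transfected Huh7 cells were treated 24 h with compound in DMSO at 37 °C, 5% CO2.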
FLuc counter: counter-screen for miR-21 project: firefly luciferase inhibitors or activators | P08659 | purified FLuc, Km substrates, luminescence inhibition | Potency, µM (titrated, usually from 57.5 µM), inactives show at the highest dose activity change, negative = inhibition, usual class: inhibitors | 360,000 compounds, 6.9% hits | AID 588342;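 also: plate controls were vehicle for no effect and reference inhibitor for full effect; nearly all actives have a fitted effect of over 55% in size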
Target sequence (P08659 whole entry, looked up): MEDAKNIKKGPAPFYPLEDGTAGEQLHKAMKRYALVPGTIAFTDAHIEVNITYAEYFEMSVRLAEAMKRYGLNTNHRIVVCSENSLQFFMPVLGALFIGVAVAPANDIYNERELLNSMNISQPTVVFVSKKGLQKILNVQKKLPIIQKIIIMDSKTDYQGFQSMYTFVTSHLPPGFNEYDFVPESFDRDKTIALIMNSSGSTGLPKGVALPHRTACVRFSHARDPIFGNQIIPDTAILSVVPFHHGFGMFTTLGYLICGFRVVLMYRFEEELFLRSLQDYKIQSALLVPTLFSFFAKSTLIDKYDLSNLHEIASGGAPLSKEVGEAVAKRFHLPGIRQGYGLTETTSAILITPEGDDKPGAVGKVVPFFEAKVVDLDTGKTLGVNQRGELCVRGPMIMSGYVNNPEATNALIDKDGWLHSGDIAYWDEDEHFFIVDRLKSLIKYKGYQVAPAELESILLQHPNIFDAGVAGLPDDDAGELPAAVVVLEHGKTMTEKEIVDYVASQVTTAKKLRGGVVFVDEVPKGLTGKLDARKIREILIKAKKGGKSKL
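Purified P. pyralis luciferase, 10 nM final, with Km-level 10 uM D-luciferin and 10 uM ATP in 50 mM Tris acetate pH 7.5, 10 mM Mg acetate, 0.01% Tween-20, 0.05% BSA; 6-point qHTS titration about 60 µM downward; luminescence read.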
SMN2 splice up: increases expression of the SMN2 splice variant | 210,000 compounds, 2.8% hits | AID 1458 | Potency, µM (titrated, usually from 46.1 µM), for inactives: at the top dose activity change, positive = activation, usual class: activators | HEK293 SMN2-luciferase splicing reporter, luminescence, 30-36 h; also: % of control where 0% means no effect; nearly all actives have a fitted effect of over 55% in size
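HEK293 cells carry an SMN2 minigene-luciferase reporter in which exon 7 inclusion puts luciferase in frame. Cells were seeded at 2000 cells/well, attached for 10-12 hours, then exposed to compounds for 30-36 hours at 37C before ONE-Glo luminescence.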
ELG1 genotox: induces genotoxicity in HEK293T cells with luciferase-tagged ELG1; HEK293T ELG1-luciferase reporter, luminescence, 16 h; 330,000 compounds, 1.3% hits; AID 504466; Potency, µM (titrated, usually from 46 µM), inactives show at the top dose activity change, positive = activation, hits mostly activators; also: % of control where 0% means no effect; nearly all actives have a fitted effect of over 60% in size
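Screening used a luciferase reporter fused to human ELG1 in HEK293T cells. Luminescence was read on a CCD plate imager after 16 hr exposure and 30 min ONE-Glo incubation.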
NPC1 promoter act: NPC1 promoter activation | Potency, µM (titrated, usually from 9.22 µM), inactives show top-dose activation, usual class: activators | 320,000 compounds, 2.4% hits | Huh7 NPC1 promoter luciferase reporter, 24 h; also: % of control where 0% means no effect; nearly all actives have a fitted effect of over 60% in size
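Luciferase expression driven by the NPC1 promoter was measured in stably transfected Huh7 cells after a 24 h compound incubation, using a luciferase reagent and a luminescence read.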
The depositor's hits bear a star; u = inconclusive; x = not tested or not shown. Sampled rows, rich in hits. Any-hit rate of the full collection: about 7.5%. Calls follow the shape of the dose curve; as a rule, active = well fitted curve in the direction sought with a large enough effect; inconclusive = small, poorly fitted or top-dose-only effect, or another doubt; inactive = no such curve, though single readings can be large; an effect the other way counts as inactive or inconclusive. Potency is read from the fitted curve at half-maximal effect.

SMILES	Rab9 prom act	FLuc counter	SMN2 splice up	ELG1 genotox	NPC1 promoter act
c1ccc2c(c1)CCCN2c1nc2ccccc2n2cnnc12	7%	15µM*	3%	10%	1%
O=C(Nc1ccc2oc(-c3ccccc3)nc2c1)c1ccc2ccccc2c1	x	3%	-9%	x	x
COc1ccc(C(=O)O/N=C(\N)Cc2cccs2)cc1OC	5%	5%	x	13%	1%
Cc1c(Cl)ccc2c(C(=O)NC(C)c3ccncc3)cc(-c3ccncc3)nc12 (configuration not stated)	-4%	-4%	15%	-3%	-2%
COc1ccc(-n2c(C)n[nH]c2=O)cc1	-3%	6%	-6%	2%	-1%
CCCn1c(/C=C/c2cc[n+](C)cc2)nc2ccccc21	-2%	-1%	x	-2%	-5%
C/C(=N\NS(C)(=O)=O)c1ccc(C)cc1	-5%	-2%	-7%	-2%	0%
O=C(Nc1ccc(NC(=O)C2CCCCC2)cn1)c1ccco1	0.45µM*	1.7µM*	x	0.65µM*	0.71µM*
C=CCOc1ccc(/C=C2\SC(N)=NC2=O)cc1OC	-11%	11µM*	x	u	-2%
CCOc1ccccc1NC(=O)Nc1ccccc1OCc1cc(=O)n2ccccc2n1	x	-5%	x	x	x
CC(=O)c1sc(N/N=C/c2cccc([N+](=O)[O-])c2)nc1C	u	u	x	u	22%
CCCc1cc(=O)n2[nH]c(-c3ccc(Cl)cc3)cc2n1	2.8µM*	15µM*	x	u	u
Cn1c(NC(=O)CCc2ccccc2)cc(=O)n(C)c1=O	2.8µM*	13µM*	u	16µM*	u
CCOC(=O)c1sc(NC(=O)c2ccc(CC)s2)nc1C	23%	u	2µM*	2.6µM*	-3%
Cc1ccc2c(nc3s/c(=C/c4cccs4)c(=O)n32)c1C	3.5µM*	1.9µM*	u	16µM*	29%
COc1cccc(/C=C2\SC(=S)N(CC3CCCO3)C2=O)c1 (configuration not stated)	-8%	11µM*	-20%	6%	-3%
COc1ccc2c(c1)CCc1c(C(=O)Nc3cc(OC)c(Cl)cc3OC)noc1-2	x	-5%	3%	x	x
O=C(Nc1ccccc1Br)c1ccc2nccnc2c1	2µM*	6.7µM*	x	0%	3.2µM*
COc1cc2[nH]c(=S)n(CC3CCCO3)c(=O)c2cc1OC (configuration not stated)	-2%	2%	13%	-3%	1%
O=c1oc(/C=C/c2ccccc2)nc2sc3c(c12)CCC3	u	0.95µM*	11µM*	14µM*	21%
O=C(O)c1ccc(-n2c(O)c(C=C3N=c4ccccc4=N3)sc2=S)cc1	-2%	13µM*	x	-3%	1%
Cc1ccc(/C=N\NC(=O)/C(=C\Nc2nccc(C)n2)NC(=O)c2ccccc2)cc1	-2%	15µM*	x	-3%	-4%
CCOC(=O)c1ccc2nc(C)c3c(c2c1)OC(C)C3 (configuration not stated)	1%	3%	-12%	10%	-3%
COc1ccc(CC(=O)Nc2nc3ccc(F)cc3s2)cc1S(=O)(=O)N1CCOCC1	17%	u	-2%	-5%	13%
COc1ccc(CCN(Cc2cc3cc(C)ccc3[nH]c2=O)C(=O)N2CCCC2)cc1OC	5%	-6%	-8%	-2%	2%
SMILES	Rab9 prom act	FLuc counter	SMN2 splice up	ELG1 genotox	NPC1 promoter act
C(=C\c1nc2ccccc2[nH]1)/c1ccccc1	0.4µM*	0.3µM*	0.28µM*	u	0.18µM*
Cc1ccc(SCCN2CCN(Cc3ccccc3)CC2)cc1	-1%	-4%	x	-6%	-1%
Cc1cccc(NC(=O)CN2C(=O)N/C(=C\c3ccc(N4CCOCC4)cc3)C2=O)c1	u	3µM*	11µM*	u	u
N/C(=N\OC(=O)c1ccco1)c1cccnc1	-2%	u	7%	u	7%
CCOC(=O)c1ccc(NC(=O)CSc2nc3sc(C(=O)O)c(C)c3c(=O)[nH]2)cc1	u	17µM*	-1%	3%	-3%
O=c1nc(N/N=C/C=C/c2ccccc2)cn[nH]1	0.35µM*	4.8µM*	x	2.1µM*	0.5µM*
CN1CCC(N2CCN(c3cccc(C(F)(F)F)c3)CC2)CC1	-1%	4%	4%	-9%	-4%
Cc1ccc(-c2csc(NC(=S)NC(=O)c3ccco3)n2)cc1	1%	u	8%	3%	-1%
Cc1cc(S(=O)(=O)NCc2ccccc2)ccc1OCC(=O)NCc1ccncc1	3.2µM*	15µM*	x	u	2.8µM*
COc1ccc(OC)c(/C=N/NC(=O)c2cnccn2)c1	-6%	0%	x	0%	2%
CCc1ccc(CN(C(=O)c2cc3ccccc3oc2=O)C2CCS(=O)(=O)C2)cc1 (configuration not stated)	4µM*	19µM*	18µM*	u	2.8µM*
CCCCSC1(SCCCC)N=C(N)C2(C#N)C(c3ccccc3)NC(C)=C(C)C12C#N (configuration not stated)	u	1%	-5%	0%	0%
Cc1cccc(-c2nc(C#N)c(N3CCCCC3)o2)c1	u	13µM*	x	u	u
COC(=O)CSc1ncccc1-c1nc2ccccc2[nH]1	-1%	13µM*	11%	u	15%
Cn1cc([N+](=O)[O-])c(C(=O)NCc2cc3ccccc3[nH]2)n1	-3%	2%	-3%	-3%	0%
Cn1cnnc1SCC(=O)Nc1ccc(OC(F)F)cc1	-2%	-1%	-11%	1%	-1%
COc1ccc(OCc2cc(C(=O)N3CCC(OC)CC3)no2)c2ccccc12	2.5µM*	11µM*	x	u	u
Cc1c(C(=O)Nc2nc(-c3ccccn3)cs2)oc2ccccc12	7%	9.5µM*	x	-1%	16%
COc1ccc(-c2cc(C(=O)N3CCCCCC3)no2)cc1OC	u	24µM*	x	u	u
O=C(O)c1cc([N+](=O)[O-])ccc1N1CCCCC1	1%	-1%	-1%	0%	-1%
Clc1ccc(-c2cnc(Oc3ccccc3)nc2)cc1	2.8µM*	2.7µM*	14µM*	u	0.79µM*

Screening results as filed in PubChem.
